Reference: PubChem BioAssay (NCATS)
The source made the active and inactive calls. Entries that show only a call come without a potency. Calls follow the shape of the dose curve; as a rule, active = well fitted inhibition curve with a large enough effect; inconclusive = small, poorly fitted or top-dose-only effect; inactive = flat fitted curve, though single readings scatter.

Biological target: Flap endonuclease 1 (Homo sapiens) (UniProt P39748)
Test: qHTS Validation Assay for the Inhibitors of Human Flap endonuclease 1 (FEN1) (AID 488816)
Conditions: FEN1 nuclease activity, fluorogenic DNA substrate; series mostly up to 57.1 µM
From the text: The major human flap endonuclease FEN1 is an efficient structure-specific enzyme that recognizes and cleaves a 5'-unannealed DNA flap. It belongs to the RAD2 family nucleases, which are involved in DNA metabolism and are highly conserved in prokaryotes and eukaryotes. FEN1 is a key enzyme in DNA replication, repair and maintenance of genomic stability. 5'-flap removal by FEN1 is critical for Okazaki fragment processing during lagging strand DNA synthesis, long-patch base excision repair (LP BER), and regulating or facilitating recombination events. […] Deletion of the yeast FEN1 gene, i.e. rad27, results in an increased frequency of short DNA (3-32 bp) repeats, micro- and mini-satellite formation, trinucleotide repeat expansion, spontaneous recombination events, and a severe growth defect in association with cell cycle arrest in late S/G2 phase. […] Cells from fen1-/- blastocysts show increased apoptotic cell death after ionizing radiation treatment, and chicken cells lacking the fen1 gene are hypersensitive to DNA alkylating agents, e.g. methylmethane sulfonate (MMS) and N-methyl-N'-nitro-N-nitrosoguanidine (MNNG), as well as hydrogen peroxide.
FEN1 is found to be increased in many human cancers, including lung, brain cancer, gastric cancer, prostate cancer, pancreatic cancer and breast cancer. […] In particular, elevation of FEN1 in hormone refractory human prostate cancer cells correlates with resistant to various anticancer agents including ionizing radiation, doxorubicin, paclitaxel and vinblastine.
Three uL of reagents (buffer in column 3 and 4 as negative control and 10 nM FEN1 in columns 1, 2, and 5-48) were dispensed into 1,536-well black solid-bottomed plate. Compounds (23 nL) were transferred via Kalypsys pin tool equipped with 1536-pin array (10 nL slotted pins, V&P Scientific, San Diego, CA). The plates were then incubated for 15 min at room temperature, and 1 uL substrate (50 nM final concentration) were added to start the reaction read twice at 0 min read and 15 min on ViewLux reader. Throughout the screen, reagent bottle and all liquid lines were chilled and made light-tight to minimize reagent degradation. All screening operations were performed on a fully integrated robotic system (Kalypsys, San Diego, CA) containing one RX-130 and two RX-90 anthropomorphic robotic arms (Staubli, Duncan, SC). Library plates were screened starting from the lowest and proceeding to the highest concentration, and a "double-dipping" step of the highest concentration was required to access higher concentrations of compounds. Vehicle-only plates, with DMSO being pin-transferred to the entire column 5-48 compound area, were inserted uniformly at the beginning and the end of each library in order to monitor for and record any shifts in the background, which can be affected by reagent dispensers or loss in enzyme activity overtime. Screening data was corrected, normalized, and concentration-effect relationships were derived by using publicly-available curve fitting algorithms developed in-house (http://ncgc.nih.gov/pub/openhts). A four parameter Hill equation was fitted to the concentration-response data by minimizing the residual error between the modeled and observed responses.
Potency is read from the fitted curve at half-maximal effect.

Sequence of Flap endonuclease 1 (Homo sapiens) (P39748 whole entry, looked up): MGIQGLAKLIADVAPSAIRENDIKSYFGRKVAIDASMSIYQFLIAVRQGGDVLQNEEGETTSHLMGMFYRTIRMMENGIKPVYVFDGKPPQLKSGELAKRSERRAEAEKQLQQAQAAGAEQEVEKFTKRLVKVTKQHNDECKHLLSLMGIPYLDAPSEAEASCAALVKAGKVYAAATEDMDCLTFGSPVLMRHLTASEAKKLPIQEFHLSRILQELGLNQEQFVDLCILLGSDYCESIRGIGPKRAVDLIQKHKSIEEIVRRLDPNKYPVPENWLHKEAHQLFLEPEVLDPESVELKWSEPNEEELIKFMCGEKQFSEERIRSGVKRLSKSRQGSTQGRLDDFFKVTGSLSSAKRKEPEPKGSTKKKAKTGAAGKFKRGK

SMILES | Potency
O=[N+]([O-])/C=C/c1ccc2c(c1)OCO2 | inactive
N[C@@H](Cn1oc(=O)[nH]c1=O)C(=O)O | inactive
O=c1c2ccccc2[se]n1-c1ccccc1 | inactive
NC(=O)CI | inactive
C[C@@H]1O[C@@H](O[C@H]2C[C@@H](O)[C@]3(CO)[C@@H]4C(CC[C@]3(O)C2)[C@@]2(O)CC[C@H]([C@@H]3COC(=O)C3)[C@@]2(C)C[C@H]4O)[C@H](O)[C@H](O)[C@H]1O (stereo not given in full) | inactive
CC(N)[C@H](O)c1ccc(O)c(O)c1 (stereo not given in full) | 2.67 µM (active)
C[C@]12Cc3cn4c(nc3C=C1CCC1C2CC[C@@]2(C)[C@H]1CC[C@@]2(O)C#N)nc1ccccc14 (stereo not given in full) | inactive
CCCN(CCC)CCc1c[nH]c2ccc(C(N)=O)cc12 | inactive
NC(=O)c1ccc(OCC(O)CN2CC=C(c3ccc(F)cc3)CC2)cc1 (stereo not given) | inactive
CC(C)CC(NP(=O)(O)O[C@@H]1O[C@@H](C)[C@H](O)[C@@H](O)[C@H]1O)C(=O)NC(Cc1c[nH]c2ccccc12)C(=O)O (stereo not given in full) | inactive
COc1ccc2c(c1)/C(=C/c1cnc[nH]1)C(=O)N2 | inactive
c1ccc2c(N3CCNCC3)cccc2c1 | inactive
COc1ccc(OC)c(C(O)C(C)N)c1 (stereo not given) | inactive
NCC(O)c1cc(O)c(O)cc1F (stereo not given) | 2.67 µM (active)
CCNC(=O)[C@H]1O[C@@H](n2cnc3c(N)ncnc32)[C@H](O)[C@@H]1O | inactive
Cc1o[nH]c(=O)c1CC(N)C(=O)O (stereo not given) | inactive
Cc1cc([C@@H]2CCCN2C)on1 | inactive
COc1ccc(CNC(=O)/C=C/c2ccc3[nH]cc(CCN(C)C)c3c2)cc1 | inactive
NC(Cc1cc(O)c(O)cc1O)C(=O)O (stereo not given) | 0.67 µM (active)
CC(=O)c1c(O)c(C)c(O)c(Cc2c(O)c3c(c(C(=O)/C=C/c4ccccc4)c2O)OC(C)(C)C=C3)c1O | inactive

SMILES | Potency
CN1CCc2cc(O)cc3c2[C@H]1Cc1ccc(O)c(O)c1-3 | 3.77 µM (active)
N=C(N)c1ccc(CS(=O)(=O)F)cc1 | inactive
NCCc1ccc(S(=O)(=O)F)cc1 | inactive
C[N+](C)(C)CC#CCOC(=O)Nc1cccc(Cl)c1 | inactive
NC(=O)COc1c(F)cc(SCCNS(=O)(=O)c2ccccc2)cc1F | inactive
NC(Cc1ccc(N(CCCl)CCCl)cc1)C(=O)O (stereo not given) | inactive
C=CCN1C[C@@H](C)N([C@H](c2ccc(C(=O)N(CC)CC)cc2)c2cccc(OC)c2)C[C@@H]1C | inactive
OCc1cnc[nH]1 | inactive
C[N+]1(C)CCN(c2ccccc2)CC1 | inactive
C[C@H](N)CN1CCc2ccc(Br)cc21 | inactive
CP(=O)(O)C1=CCNCC1 | inactive
NCCc1c[nH]c2ccc(C(N)=O)cc12 | inactive
COc1ccc2c(c1)c(CCN1CCOCC1)c(C)n2C(=O)c1cccc(Cl)c1Cl | inactive
CCCN1CC[C@@H]2c3cc(O)ccc3CC[C@@H]21 | inactive
NC(CCCCCP(=O)(O)O)C(=O)O (stereo not given) | inactive
Cc1[nH]c2ccc(O)cc2c1CCN | inactive
CCCCCCC(C)(C)c1ccc([C@@H]2C[C@H](O)CC[C@H]2CCCO)c(O)c1 | inactive
CC(N)Cc1c[nH]c2ccc(O)cc12 (stereo not given) | inactive
N#C/C(=C/c1ccc(O)c(O)c1)C(N)=S | 2.99 µM (active)
NC(C(=O)O)c1cc(=O)[nH]o1 (stereo not given) | inactive
